# High-throughput results deposited in PubChem by several laboratories.
# CSC inhib – blocks cancer stem cells; cancer stem cell-like cells viability, luminescence; inhibition, % at 7.5 µM; actives 1.1% (n = 300,000); AID 2717; in the data active = inhibition above about 75%; tested in HMLE shEcad cells
# PP1 counter – blocks human PP1-alpha phosphatase, a PP5 counter-screen; actives 0.9% (n = 320,000); purified PP1alpha, OMFP fluorescence; P62136; inhibition, % at 6.7 µM;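 active = inhibition above the mean inhibition of all tested compounds plus 3 SD, computed separately for each screening campaign, cut at about 15% in these data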
# ALR inh – inhibitors of human sulfhydryl oxidase ALR. P55789. purified ALR, DTT oxidation, H2O2 HRP-luminol luminescence. inhibition, % (no concentration beside the values). actives 3.8% (n = 290,000). AID 485317;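 active = mean replicate inhibition above about 79%, with every replicate also reaching it, limit read from the data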
# PP5 primary – inhibitors of human protein phosphatase 5 (PP5). purified PP5c, OMFP substrate fluorescence. actives 0.18% (n = 320,000). inhibition, % at 6.7 µM. P53041;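 active = inhibition above the campaign's mean inhibition across all tested compounds plus 3 SD, cut at about 9.5% in these data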;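 note: 0% = DMSO only and 100% = 100 µM cantharidin control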
# Target sequence (P53041 whole entry, looked up): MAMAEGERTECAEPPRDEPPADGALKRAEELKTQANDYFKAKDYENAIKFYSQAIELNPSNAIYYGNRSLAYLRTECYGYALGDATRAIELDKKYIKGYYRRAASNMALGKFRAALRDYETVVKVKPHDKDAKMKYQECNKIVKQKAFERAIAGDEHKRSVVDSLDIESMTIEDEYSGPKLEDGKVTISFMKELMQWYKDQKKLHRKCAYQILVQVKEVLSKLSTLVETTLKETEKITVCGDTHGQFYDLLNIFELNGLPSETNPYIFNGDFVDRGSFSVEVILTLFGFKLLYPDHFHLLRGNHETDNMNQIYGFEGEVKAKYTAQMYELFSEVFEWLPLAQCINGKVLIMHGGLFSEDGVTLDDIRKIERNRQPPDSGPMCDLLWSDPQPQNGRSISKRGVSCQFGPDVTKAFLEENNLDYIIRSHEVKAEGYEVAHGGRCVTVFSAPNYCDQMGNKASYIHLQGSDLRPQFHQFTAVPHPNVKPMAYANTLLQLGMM
# Calb FLC – C. albicans growth modulation with fluconazole; C. albicans CaCi-2 (fluconazole-resistant clinical isolate) + fluconazole, Alamar Blue growth, 48 h; growth inhibition, % (no concentration beside the values); actives 0.57% (n = 300,000); AID 1979;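 active = growth inhibition above about 58% in most replicates, limit read from the data, passing the limit was not always enough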;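 note: all wells also contain fluconazole at 8 µg/ml as a sub-toxic cotreatment; 0% = median of DMSO wells and 100% = median of geldanamycin control wells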
# The depositor's hits bear a star; . = no result shown. Shown are actives, neighbours in structure and some others; about 5.4% of the full set was active somewhere.
SMILES,CSC inhib,PP1 counter,ALR inh,PP5 primary,Calb FLC
CC(C)c1c(O)nc(SCc2ccccc2)[nH]c1=O,0.7,5.7,-46.9,0.8,2.6
Cc1ccc(NC(=O)COC(=O)CCc2c[nH]c3ccccc23)c(C)c1,-17.8,-2.9,.,2.6,.
OCc1ccc(-c2nn(Cc3ccccc3)c3ccccc23)o1,-6.8,0.5,92.5*,3.3,4.2
CCOC(=O)CSc1nc(N)c(C(=O)Nc2ccc(N(C)C)cc2)s1,-5.0,-8.9,87.8*,2.3,-2.8
CC(NC(=O)CSc1nc2ccc(N)cc2s1)c1ccccc1 (stereo not given),18.1,1.3,95.8*,0.7,-26.4
C/C(=N\NC(=O)c1cc(C)nc2ccccc12)c1ccccn1,95.8*,-6.3,0.4,0.1,.
Cc1cc(C)c(C)c(S(=O)(=O)Nc2ccc(C(N)=O)cc2)c1C,-12.9,1.6,-2.6,0.3,6.8
O=C(CSc1c2c(nc3cc(Cl)ccc13)CCCC2)NCCCN1CCOCC1,-5.0,1.7,97.1*,2.4,0.6
O=C(N/N=C/c1cccc(Oc2ccccc2)c1)c1ccccc1Br,.,3.9,-5.5,0.5,-0.7
COc1ccc(C(=O)Nc2ccccc2NC(=O)c2ccco2)cc1OC,5.5,0.0,.,-3.1,11.1
O=C(c1cccc(S(=O)(=O)N2CCc3ccccc3C2)c1)N1CCN(c2ccc(O)cc2)CC1,155.5*,-1.4,94.6*,4.2,-28.8
COc1cccc(CN2CCN(Cc3cccc(Br)c3)CC2)c1OC,2.2,-0.5,-17.4,0.2,-3.1
CCCCCCC1C(C#N)=C(N)OC2=C1C(=O)CCC2 (stereo not given),2.5,0.3,32.9,1.3,-5.6
COCC(C)N=C1SCCN1Cc1ccccc1 (stereo not given),-12.2,-1.3,-1.7,1.2,3.4
O=C(CCC1CCCC1)Nc1cc(C(F)(F)F)ccc1N1CCOCC1,7.1,17.0*,-11.1,2.6,-8.4
Cc1ccc(-n2nnnc2C(Cl)c2nnnn2-c2ccc(C)cc2)cc1,.,.,.,.,96.0*
Cc1ccc(-c2nc(CSCC(=O)N3CCN(C(=O)c4ccco4)CC3)c(C)o2)cc1,-5.9,-4.1,99.2*,3.2,1.4
Cc1ccc(-n2c(=S)[nH]c3c(oc4ccccc43)c2=O)cc1,-17.6,5.2,52.0,-1.7,41.7
CCCNC(=O)c1nnsc1S(=O)c1ccc(Cl)cc1 (stereo not given),.,.,.,.,1.7
Cc1ccc(NCCC(=O)c2cccs2)cc1C,5.1,2.9,98.8*,0.0,1.6
Nc1cc(=O)[nH]c(SCC(=O)Nc2ccc3c(c2)CCC3)n1,-13.9,0.8,90.0*,-1.2,-12.0
CCC(C)Sc1cccc(-c2nc3ccc(C)cn3c2NCc2ccccc2)c1 (stereo not given),124.5*,8.6,.,6.0,-4.4
Cc1ccn2c(NC(C)(C)C)c(-c3cccs3)nc2c1,-3.2,-1.6,99.0*,1.4,-1.9
CN(CCCNC(=O)C1CCC(=O)N1Cc1ccccc1Cl)c1ccccc1 (stereo not given),-12.7,4.2,98.3*,1.2,3.9
O=C(COc1ccccc1)Nc1nc(-c2ccncc2)cs1,-7.7,1.8,-12.8,0.6,-1.1
SMILES,CSC inhib,PP1 counter,ALR inh,PP5 primary,Calb FLC
C#CCN1C(=O)S/C(=C/c2cc(C)n(CC)c2C)C1=O,12.2,5.0,.,4.3,-4.2
Cn1c(SCC(=O)N/N=C/C=C\c2ccco2)nc2ccccc21,3.4,3.7,85.9*,1.5,16.2
COc1ccccc1C(=O)NCCC(=O)N1CCN(c2ccccc2O)CC1,-0.1,1.4,90.8*,-0.6,0.3
Oc1ccc(Br)cc1-c1nc2cnccn2c1NC1CCCC1,15.7,8.9,94.4*,5.8,-8.1
CC1(NC(=O)CC(c2ccccc2)(c2ccccc2)c2ccccc2)CCN(CCCc2ccccc2)C1=O (stereo not given),100.0*,10.6,-9.1,4.7,.
Cc1nn2c(NCCOCCO)c3c(nc2c1-c1ccccc1)CCC3,-12.5,-2.6,55.8,1.7,-5.1
NS(=O)(=O)c1ccc(NC(=S)NCc2ccc3c(c2)OCO3)cc1,-3.1,4.6,-1.1,0.5,38.7
CCN1C(=O)/C(=C/c2ccc(N3CCCC3)cc2)NC1=S,9.5,-0.2,97.3*,-0.2,3.4
OC(CNCc1ccccc1)c1ccccc1 (stereo not given),-6.7,2.2,-0.1,-0.2,17.3
COc1ccc(Nc2nc(N)c([N+](=O)[O-])c(NC3CCCCC3)n2)cc1,100.9*,5.5,-8.4,5.5,8.0
CCOC(=O)CSc1nc2ccc(NC(=O)CSc3nnnn3Cc3ccccc3)cc2s1,9.6,9.7,-9.2,3.8,4.3
